This is an account of results in PubChem BioAssay AID1508608 (The Scripps Research Institute Molecular Screening Center, 2020).

Molecules are shown by their SMILES. Screen size: about 2,300 compounds; about 20 (0.9%) were called active. This is one part of a sample in which actives are shown more often than they occur. Unmarked numbers belong to inactive results.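 The calls were made as follows: active = mean activation across replicates above 26.72%, the hit cutoff set for this confirmation screen; inactive = the rest.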

For this assay, the target named is G-protein coupled receptor 151 (Homo sapiens) (UniProt Q8TDV0). Description: GPR151 agonism via beta-arrestin recruitment – cell-based, PathHunter beta-arrestin, luminescence, set 2, confirmation (AID 1508608).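 Also: 0% = plate median of compound wells and 100% = EA reagent high control.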 Particulars: GPR151 PathHunter beta-arrestin cells, 90 min, at 11.2 µM, hits give high values, 100% = signal from added EA reagent.
Chain of G-protein coupled receptor 151 (Homo sapiens) (Q8TDV0 whole entry, looked up): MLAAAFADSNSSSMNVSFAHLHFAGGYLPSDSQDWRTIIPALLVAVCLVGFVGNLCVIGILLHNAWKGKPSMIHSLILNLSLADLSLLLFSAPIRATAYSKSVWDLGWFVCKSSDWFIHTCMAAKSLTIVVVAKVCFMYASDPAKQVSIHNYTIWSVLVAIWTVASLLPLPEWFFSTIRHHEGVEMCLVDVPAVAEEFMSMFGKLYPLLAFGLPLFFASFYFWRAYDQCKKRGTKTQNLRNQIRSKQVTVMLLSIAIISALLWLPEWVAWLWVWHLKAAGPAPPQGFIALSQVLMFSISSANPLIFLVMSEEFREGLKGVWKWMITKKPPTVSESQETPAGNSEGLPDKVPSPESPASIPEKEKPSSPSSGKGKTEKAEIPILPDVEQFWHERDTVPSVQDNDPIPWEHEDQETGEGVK
As for `COc1ccc(C)cc1NC(=O)c1sc2ncn(CC(=O)Nc3ccc(C)c(Cl)c3)c(=O)c2c1C`, the activation was -0.16%.
For `CCN(CC(=O)N1CCCCC1)S(=O)(=O)c1ccc(Cl)cc1` the value was -5.3%.
Under `CCOC(=O)c1c(NC(=O)c2ccc(Cl)cc2Cl)sc(C(=O)Nc2ccccc2F)c1C` stands -10.1%; under `CCCCc1ccc(C2=N/C(=C\c3ccc(F)cc3)C(=O)N2c2ccc(Cl)cc2C)cc1`, -6.96%; under `COc1ccc(OC)c(S(=O)(=O)NCCc2csc(-c3cccnc3)n2)c1`, -1.44%.
On to `Cc1ccc(-c2[nH]c(=S)[nH]c(=O)c2C#N)cc1`, for which the activation is -2.95%.
Under `O=C(NCCCN1CCCC1)C(=O)Nc1ccc2nc3n(c(=O)c2c1)CCCCC3` stands -2.06%; under `CC(NC(=O)c1ccco1)c1nnc2n1CCN(Cc1cccc(F)c1)CC2` (configuration not stated), 17.5%; under `CCCN(C(=O)Cc1nc(-c2ccc(OC)cc2)no1)c1ccccc1C`, -0.07%.
Under `CC1=NN(c2ccccc2)C(=O)/C1=C\c1ccc([N+](=O)[O-])cc1` stands -3.53%; under `O=C(CCNS(=O)(=O)c1ccc2[nH]c(=O)ccc2c1)N1CCC(N2CCCCC2)CC1`, -4.32%.
Regarding `Cc1ccc(Cl)cc1Nc1cc(N2CCOCC2)c2nonc2c1[N+](=O)[O-]`, the activation is 3.43%.
Under `O=C(NCCC12CC3CC(CC(C3)C1)C2)c1cc([N+](=O)[O-])ccc1N1CCOCC1` stands 6.89%; under `COc1ccc(-c2nc(-c3ccc(NC(=O)c4ccc(Br)o4)cc3)no2)cc1OC`, 7.05%.
For `CNS(=O)(=O)c1cc(-c2nnc(NCc3nc4ccccc4[nH]3)c3ccccc23)ccc1C` the value was 0.28%; for `Cc1ccc(O)c(NC(=O)COCc2cc(-c3ccc(F)cc3)on2)c1`, -1.43%.
As for `CC(C)C[C@H]1NC(=O)[C@H]2CN(C(=O)c3cccc(Cl)c3)CCN2C1=O`, the activation was -3.06%.
Turning to `CCCCOC(=O)N1CCOCCOCCN(C(=O)OCCCC)CCOCCOCC1`, the activation is -4.43%.
Under `Clc1nc(NCc2ccccc2)c2ncn(-c3ccccc3)c2n1` stands -0.22%.
Under `N/C(=N\OC(=O)CCCN1C(=O)c2ccccc2C1=O)c1ccccn1` stands 10.3%; under `CN(C)c1ccc(CNCCC2CCOC(C)(C)C2)cc1` (configuration not stated), 0.83%; under `COc1ccc(CCNc2ncnc3c2oc2ccccc23)cc1OC`, 44.3% (active).
`Cc1ccc([N+](=O)[O-])cc1NC(=O)C1C2/C=C\CCCCC21` (configuration not stated): the activation was 0.67%.
For `COc1cc(C2=N/C(=C\c3cccc(F)c3)C(=O)O2)cc(OC)c1OC`, the activation is 0.44%.
Regarding `O=C(CCC(=O)Nc1cc(C(F)(F)F)ccc1Cl)N/N=C\c1ccccc1O`, the activation is -2.79%.
Under `Cn1c(=O)oc2cc(S(=O)(=O)N3CCCC(C(=O)N4CCOCC4)C3)ccc21` (configuration not stated) stands 11.4%.
Under `Cn1nc2c(c1C(=O)NCC1CC(Cc3cccc(F)c3)=NO1)CCCC2` (configuration not stated) stands -2%; under `CCC1CN(CCNC(=O)c2scc3c2OCCO3)Cc2cc(OC)ccc2O1` (configuration not stated), 6.33%.
Turning to `COc1ccc(/C=N/NC(=O)COc2c(OC)cc([N+](=O)[O-])cc2[N+](=O)[O-])c(O)c1`, the activation was -9.14%.
For `CCC(C)NC(=O)C1CCN(S(=O)(=O)N2CCOCC2)CC1` (configuration not stated) the value was 7.37%.
Under `CC(=O)c1cccc(NC(=O)Oc2ccccc2)c1` stands 2.16%.
Under `CC1CCCN(C(=O)C(=O)N2CCCC(C)C2)C1` (configuration not stated) stands 3.28%; under `CCC(C)NC(=O)c1ccc(-n2c(=S)[nH]c3ccccc3c2=O)cc1` (configuration not stated), 7.03%.
Turning to `O=[N+]([O-])c1ccc2nc(SCc3ccc(I)cc3)sc2c1`, the activation is 3.08%.
Under `CCOC(=O)c1cnc2ccc(OCC)cc2c1Nc1ccccc1OC` stands 0.37%.
For `COc1ccc(CCNC(=O)Cn2ncn3cccc3c2=O)cc1OC` the value was 3.19%; for `CCCc1c(C)nc2c(C(=O)NCc3ccc(F)cc3)c[nH]n2c1=O`, 4.27%.
For `Cc1ccc2nc(NC(=O)CCCN3C(=S)NC(C)(C)CC3C)sc2c1` (configuration not stated) the value was 2.74%; for `O=C(O)CNC(=O)/C=C/c1ccccc1Cl`, -5.28%; for `COc1cc(NC(=O)c2nn3c(C(F)(F)F)cc(-c4ccco4)nc3c2Cl)c(OC)cc1Cl`, -0.24%.
In the case of `COc1ccc(NC(=O)c2cc3c(CO)cnc(C)c3oc2=N)cc1Cl`, the activation is -0.43%.
For `Cc1ccc(S(=O)(=O)c2cc3cc([N+](=O)[O-])ccc3oc2=O)cc1C` the value was -3.29%.
Under `O=C(NCCc1nnc2n1CCN(Cc1ccccc1-c1ccco1)CC2)C1CCCO1` (configuration not stated) stands -0.22%; under `CNc1nc2c(-c3ccc(Cl)cc3)nnn2c2ccccc12`, 16.9%; under `CC(C)[C@@H]1NC(=O)[C@@H]2C[C@H](NCc3cn(C)nc3-c3ccccc3)CN2C1=O`, -1.25%.
As to `CCOc1ccc(NC(=O)/C(C#N)=C/c2c[nH]c3ccccc23)cc1`, the activation is 1.37%.
For `CC1CCCCC1NS(=O)(=O)c1ccc2c(c1)CCN2C(=O)C1CC1` (configuration not stated) the value was -8.17%; for `CC(=O)c1ccc(N2C(=O)c3ccc(Oc4ccc([N+](=O)[O-])cc4[N+](=O)[O-])cc3C2=O)cc1`, -8.73%.
For `COc1ccc(/C=C\C23N(Cc4ccccc4)C(=O)CN2c2ccccc2C3(C)C)cc1` (configuration not stated) the value was -0.33%; for `COc1ccccc1OCC(=O)n1nc(C)cc1C`, -1.85%; for `CN1CCN(C(CNS(=O)(=O)c2ccccc2)c2cccnc2)CC1` (configuration not stated), -1.58%.
Under `O=C(Nc1cc(Cl)ccc1Cl)c1ccccc1O` stands 26.9% (active).
`COc1cccc(NC2c3ccccc3C(=O)N2c2cccnc2)c1` (configuration not stated): the activation is 0.11%.
Under `O=C(Nc1nc(-c2ccc(I)cc2)cs1)c1ccc(Cl)s1` stands 4.72%; under `Cc1ccc2c(c1)NC(C)(C)c1ssc(=Nc3ccc(S(=O)(=O)Nc4nccc(C)n4)cc3)c1-2`, 6.63%.
Regarding `CC(C)C(NS(=O)(=O)c1cccc2nsnc12)C(=O)NC1CCCC1` (configuration not stated), the activation was -3.04%.
As to `Cc1ccc(S(=O)(=O)N(CC(=O)N2CCOCC2)CC(=O)N2CCOCC2)cc1`, the activation was 7.51%.
Under `O=S(=O)(c1ccc(-c2csc(=Nc3cccc(Cl)c3)n2CCCO)cc1)N1CCCCC1` stands 14.5%; under `O=C(O)c1c(CNCCCSC2CCCCC2)c2ccccc2n1Cc1ccccc1`, 3.46%.
Under `O=C(Nc1ncc(C(O)(C(F)(F)F)C(F)(F)F)s1)c1ccccc1Cl` stands -4.3%; under `COC(=O)C1(C(F)(F)F)N=C2C=C(C)C=CN2C(c2ccc(C)cc2)=N1` (configuration not stated), 3.12%.
Turning to `O=C(CCCn1c2ccccc2c(=O)c2ccccc21)Nc1cccc(Cl)c1`, the activation is 6.83%.
For `CN1CCN(C(=O)c2cc3c(=O)[nH]c4ccccc4c3s2)CC1` the value was -2.02%; for `CCN(CC)S(=O)(=O)c1ccc(C(=O)Nc2nc3ccc([N+](=O)[O-])cc3s2)cc1`, 2.56%.
For `COc1cccc(CC(=O)NCC2CC(Cc3ccc(F)cc3)=NO2)c1` (configuration not stated) the value was -4.37%; for `CCOC(=O)C1=C(C)N=c2s/c(=C\c3cc([N+](=O)[O-])ccc3N3CCOCC3)c(=O)n2C1c1ccc(OC)c(OC)c1` (configuration not stated), 0.23%.
For `NC(=O)C1CCN(S(=O)(=O)c2ccc3c(c2)OCC(=O)N3)CC1` the value was -1.83%; for `O=C(CSc1nnc(Cc2cc(=O)[nH]c(=O)[nH]2)n1-c1ccccc1)NC1CCCC1`, 2.56%.
Regarding `COc1ccc(-c2nc(Nc3ccccc3F)c3ccccc3n2)cc1OC`, the activation was 8.64%.
As to `Cc1cc(Nc2ccc3c(c2)OCO3)nc(Nc2ccc(N3CCOCC3)cc2)n1`, the activation was 12.3%.
Under `O=C(O)c1ccc(Sc2ccc(Br)cc2)c([N+](=O)[O-])c1` stands -1.52%; under `CCCOC(=O)CSC1=C(C#N)C(c2ccco2)C(C(=O)Nc2ccc(Cl)cc2)=C(C)N1` (configuration not stated), -4.25%.
For the compound `COC(=O)Cn1c(CN2CCOCC2)nc2c1c(=O)n(C)c(=O)n2C`, the activation is -2.55%.
For `COc1ccc(CCNc2ccnc(Nc3ccc(-n4ccnc4)cc3)n2)cc1` the value was 38.8% (active); for `CC(=O)Nc1ccc(NC(=O)c2sc3ccccc3c2Cl)cc1`, 1%; for `CC1=C(C(=O)OCC(C)C)C(c2ccc(Cl)cc2Cl)NC(=O)N1` (configuration not stated), 1.8%.
For `O=C(CCC(=O)Nc1ccc(F)cc1)N/N=C/c1cccc([N+](=O)[O-])c1` the value was 4.76%; for `COc1ccc(C(=O)N(c2ccc(C)cc2)S(=O)(=O)c2ccc(C)cc2)cc1OC`, 6.29%; for `O=c1/c(=C\c2ccccc2Cl)sc2nc3ccccc3n12`, -1.37%.
For `CCOc1ccc(-c2ccc(/C=C3/C(=N)N4C=C(C)SC4=NC3=O)o2)c([N+](=O)[O-])c1` the value was -0.37%; for `CC(=O)NCC(=O)N1CCC(c2nc(-c3ccncc3)ncc2-c2cccc(C)c2)CC1`, 0.35%; for `O=C(Nc1ccc(F)cc1)N1CCN(c2ccc3nnc(-c4ccc(F)cc4)n3n2)CC1`, -0.4%.
On to `CCCCc1ccc(C(=O)N/C(=C\c2ccc(C)cc2)C(=O)Nc2ccc([N+](=O)[O-])cc2)cc1`, for which the activation was -6.88%.
For `CC(C)c1ccc(/C=N\NC(=O)Cn2c(-c3nonc3N)nc3ccccc32)cc1` the value was 0.86%; for `Cn1ncc2c(NCCc3ccc(Cl)cc3Cl)ncnc21`, 27.9% (active); for `O=C1NC(=O)C(=Cc2ccc(-c3ccc(O)c([N+](=O)[O-])c3)o2)C(=O)N1`, -2.55%.
For the compound `CC1C(=O)Nc2ccc(S(=O)(=O)Nc3ccc(F)c(Cl)c3)cc2NC1=O` (configuration not stated), the activation is 4.91%.
